Bioassay records as filed in PubChem BioAssay.
Platelet DG rel = modulates dense granule release in human platelets; inhibition, %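 (compounds screened at 7.5 µM in platelet-rich plasma)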; AID 1663; human platelet-rich plasma, SFLLRN dense granule ATP release, luminescence; 300,000 compounds, 0.22% hits;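 active = mean replicate score, as percent of positive control, at or above 50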
SENP7 block = SENP7 protease inhibition; recombinant SENP7, Z-RLRGG-aminoluciferin luminescence, 40 min; 330,000 compounds, 1.5% hits; inhibition, % at 5 µM; Q9BQF6;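 active = inhibition above about 50% at the single test dose, limit read from the data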;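 also: plate controls were DMSO with enzyme for no effect and no enzyme buffer wells for full effect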
HSP90 inh = blocks HSP90-mediated luciferase refolding in reticulocyte lysate; inhibition, % at 5.6 µM; Rabbit reticulocyte lysate, luciferase refolding luminescence, 3 h; 290,000 compounds, 0.91% hits; AID 1789;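 active = inhibition above the screen-wide mean plus 3 SD, computed separately per campaign, cut at about 16% in these data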;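 also: 0% = DMSO wells and 100% = 60 µM geldanamycin wells; inhibitors lower the luminescence because luciferase stays unfolded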
SENP8 block-1 = blocks human SENP8 cleavage of Nedd8 substrate; Q96LD8; recombinant SENP8, Nedd8 substrate fluorescence; inhibition, % at 20 µM; 360,000 compounds, 0.64% hits; AID 602440; in the data active = inhibition mostly above about 40%, no sharp cut-off; inactive = mostly below about 27%
Target sequence (Q96LD8 whole entry, looked up): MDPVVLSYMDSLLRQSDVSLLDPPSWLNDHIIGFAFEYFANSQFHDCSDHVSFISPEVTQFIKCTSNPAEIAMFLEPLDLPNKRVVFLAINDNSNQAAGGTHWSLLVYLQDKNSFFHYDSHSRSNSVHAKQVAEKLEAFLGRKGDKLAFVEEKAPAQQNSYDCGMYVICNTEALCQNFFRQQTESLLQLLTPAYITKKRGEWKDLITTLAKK
SENP6 block = SENP6 protease inhibition. inhibition, % at 10 µM. Recombinant SENP6 catalytic domain, aminoluciferin luminescence. 330,000 compounds, 1.8% hits. Q9GZR1;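 active = inhibition above about 50% at the single tested dose, limit read from the data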;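 also: plate controls were DMSO wells with enzyme for no effect and DMSO wells lacking enzyme for full effect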
Target sequence (Q9GZR1 628-1112 limits assumed): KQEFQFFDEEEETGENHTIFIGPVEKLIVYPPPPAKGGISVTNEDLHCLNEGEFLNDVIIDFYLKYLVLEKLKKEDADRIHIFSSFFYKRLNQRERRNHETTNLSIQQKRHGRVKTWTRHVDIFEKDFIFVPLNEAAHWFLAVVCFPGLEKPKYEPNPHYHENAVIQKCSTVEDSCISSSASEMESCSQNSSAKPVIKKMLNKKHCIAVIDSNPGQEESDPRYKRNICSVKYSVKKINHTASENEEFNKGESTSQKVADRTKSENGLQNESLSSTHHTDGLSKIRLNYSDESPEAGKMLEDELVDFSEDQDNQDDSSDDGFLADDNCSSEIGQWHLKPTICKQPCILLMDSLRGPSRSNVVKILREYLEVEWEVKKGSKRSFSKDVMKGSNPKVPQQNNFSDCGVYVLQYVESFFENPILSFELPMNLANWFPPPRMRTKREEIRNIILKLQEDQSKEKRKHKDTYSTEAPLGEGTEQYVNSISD
SENP8 block-2 = blocks the human protease SENP8. inhibition, % at 10 µM. 330,000 compounds, 1.2% hits. Q96LD8. AID 2540. purified SENP8, Z-RLRGG-aminoluciferin cleavage, luminescence; in the data active = inhibition above about 50%
HSP90 confirm = confirmation of HSP90 inhibitors; shares compounds with HSP90 inh; rabbit reticulocyte lysate, luciferase refolding luminescence, 3 h; inhibition, % at 5.9 µM; 2,300 compounds, 64% hits; AID 1846; in the data active = inhibition above about 18%;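 also: 0% = vehicle wells and 100% = reference inhibitor wells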
FLuc counter = blocks native firefly luciferase in HSP90 counter-screen. shares compounds with HSP90 inh. inhibition, % at 5.9 µM. purified native firefly luciferase, luminescence. AID 1847. 2,300 compounds, 48% hits;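 active = inhibition above the mean inhibition of all tested sample wells plus 3 SD, cut at about 10% in these data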;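 also: 0% = DMSO with luciferase and 100% = wells lacking luciferase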
Numbers without * were called inactive; nt = no result given. Rows were chosen to be rich in hits. Some 2.8% of all compounds tested hit in one or more screens of this group.

SMILES | Platelet DG rel | SENP7 block | HSP90 inh | SENP8 block-1 | SENP6 block | SENP8 block-2 | HSP90 confirm | FLuc counter
CN(Cc1ccccc1)C(=O)c1cn(C)c2ccc(S(=O)(=O)N3CCCC3)cc2c1=O | 8.5 | 6.0 | 1.4 | 1.5 | 5.3 | 5.5 | nt | nt
CCc1ccc(-c2nc(CSCC(=O)NCc3ccco3)c(C)o2)cc1 | -0.4 | nt | 19.1* | 4.1 | nt | nt | 30.8* | -19.8
COc1ccc(C)cc1NC(=O)CNC(=O)c1sc2ccccc2c1Cl | -0.4 | -9.5 | nt | 4.5 | -29.7 | -12.3 | nt | nt
COC(=O)c1ccc2nc(NC(=O)C3CCCCC3)sc2c1 | -9.0 | 5.2 | 18.2* | 13.3 | -16.1 | -1.3 | 35.2* | -17.3
CC1CCC(NC(=O)c2ccc3c(c2)OCO3)CC1 (stereo unspecified) | -1.0 | 19.8 | 23.9* | 7.8 | 14.7 | 3.3 | 45.9* | 27.0*
CC/C(=N/Nc1ccccc1C)c1cnnc(SC)n1 | -0.5 | 6.8 | -4.3 | 11.2 | 27.0 | 0.3 | nt | nt
NC(=O)c1ccc(N=Nc2c(O)c3ccccc3[nH]c2=O)cc1 | nt | -3.2 | 13.7 | nt | -8.6 | -8.4 | 12.1 | -14.8
CC(C)(C)c1ccc(C(=O)N2CCN(Cc3ccccc3)CC2)cc1 | -0.9 | 8.3 | 21.7* | 4.3 | 16.8 | 8.3 | -2.9 | -16.9
COc1ccc(C[C@H]2CN3C(=NC[C@@H]3C(C)C)N2CCNC(=O)c2ccc(C)c(Br)c2)cc1 | -3.1 | -2.7 | 18.0* | 13.3 | -6.1 | -4.9 | 3.3 | -7.0
CNC(=O)COC(=O)c1c2c(nc3ccccc13)CCC2 | 0.7 | 4.0 | 4.9 | -33.8 | -12.8 | 0.4 | nt | nt
COc1c(Cl)cc(C(=O)Nc2ccccc2-c2ccccc2)cc1Cl | 5.2 | -6.7 | -1.1 | 13.0 | -10.3 | -1.2 | nt | nt
COCc1cccc(-c2csc(C(C)(NC(C)=O)c3ccccc3)n2)c1 (stereo unspecified) | nt | nt | nt | 8.4 | nt | nt | nt | nt
N#CCC(=O)Nc1ccc(C(=O)OCC(=O)c2ccc3c(c2)OCCO3)cc1 | 2.5 | -6.9 | 20.4* | -40.5 | -7.0 | -8.7 | 31.5* | -2.6
Cc1cnc(C(=O)OCC(=O)c2ccc(Br)s2)cn1 | -1.5 | 4.8 | nt | 20.2 | 11.1 | -8.5 | nt | nt
CCOc1ccc(OCc2ccc(C(=O)NCc3ccncc3)o2)cc1 | -18.3 | -5.3 | 17.8* | 2.9 | -13.4 | -5.5 | 19.4* | -3.9
CN(CC(=O)Nc1c(Cl)cccc1Cl)C(=O)C1=COCCO1 | 5.4 | -7.7 | nt | 11.1 | -8.5 | 3.6 | nt | nt
NC(=O)c1cc([N+](=O)[O-])ccc1NCc1cccc2ccccc12 | nt | -8.2 | nt | 14.7 | -7.3 | 2.5 | nt | nt
COc1ccc(C(=O)NC2CCN(C(=S)Nc3cccc(C)c3)CC2)cc1 | -3.0 | 2.2 | 21.1* | 10.2 | -29.8 | 1.6 | 4.7 | -0.9
CC(=O)Oc1cc(OC(C)=O)c2c(C)cc(=O)oc2c1 | 0.3 | 7.6 | 21.2* | -495.8 | -5.6 | -9.1 | -1.9 | -4.5
O=c1c2cc(C(F)(F)F)ccc2sn1-c1ccccc1 | nt | nt | nt | 11.5 | nt | nt | nt | nt
COCC(=O)Nc1ccc(N2CCN(c3ccccc3)CC2)c(F)c1 | -0.1 | 10.2 | 27.4* | 9.5 | -0.1 | -8.7 | -7.3 | -12.6
CCOc1ccc(NC(=O)c2ccc3c(=O)n(-c4ccc(OC)cc4OC)c(=S)[nH]c3c2)cc1 | 16.8 | 2.9 | 69.1* | 5.8 | -10.8 | 3.5 | 8.2 | -3.8
CN(C)c1cccc(C(=O)N/N=C/c2ccccc2F)c1 | nt | 15.0 | 35.7* | -8.5 | -35.7 | -1.2 | 73.2* | 59.8*
O=C(CCn1c(=O)oc2ccccc21)NCCN1CCc2ccccc2C1 | -4.2 | 12.0 | -1.7 | 10.8 | -7.6 | -0.5 | nt | nt
CCOC(=O)C1(C)CCCN(C(=O)c2c(-c3ccccc3)noc2C)C1 (stereo unspecified) | nt | nt | nt | 12.0 | nt | nt | nt | nt
SMILES | Platelet DG rel | SENP7 block | HSP90 inh | SENP8 block-1 | SENP6 block | SENP8 block-2 | HSP90 confirm | FLuc counter
COc1cc(C(=O)c2ccccc2)c([N+](=O)[O-])cc1OC | -4.5 | -6.8 | 2.5 | 9.9 | 5.9 | 1.1 | nt | nt
CN(C)C(=O)CSc1ccc(S(=O)(=O)N2CCOCC2)cn1 | nt | -4.4 | nt | 14.0 | -1.9 | -13.2 | nt | nt
N/C(=N\OC(=O)Cc1ccccc1[N+](=O)[O-])c1ccccn1 | 6.7 | -2.7 | 2.1 | 6.3 | 0.2 | 1.8 | nt | nt
COCC(=O)Nc1ccc2c(c1)[C@@H]1C[C@H](CC(=O)OC)O[C@H](CO)[C@@H]1O2 | nt | nt | nt | 11.0 | nt | nt | nt | nt
Cc1cccc(-c2onc3ccc(C(=O)/C=C/N(C)C)cc23)c1 | 6.0 | -5.4 | 38.9* | -8.9 | 3.4 | -5.9 | -2.9 | -7.9
CCCCNC(=O)COC(=O)c1c2c(nc3ccccc13)CCC2 | 1.4 | -6.0 | 33.0* | -40.6 | 3.6 | -2.4 | 6.4 | -4.8
COc1cc(N=Nc2c(O)c3ccccc3[nH]c2=O)c(OC)cc1N=Nc1ccccc1 | 2.0 | 1.1 | 11.1 | 12.1 | -20.7 | 14.1 | 2.2 | -13.7
c1ccc(-c2cn3ccccc3n2)cc1 | nt | nt | nt | -441.9 | nt | nt | nt | nt
COC(=O)c1ccc2c(c1)C(=O)/C(=C/c1ccc(O)cc1)O2 | -3.4 | nt | 4.0 | -299.9 | nt | nt | nt | nt
COC(=O)c1ccc(COc2ccc(NC(C)=O)cc2)o1 | 2.5 | 11.5 | -0.4 | 5.4 | -2.6 | -4.8 | nt | nt
O=C1OCCC1Sc1nnc(-c2ccc(Cl)cc2Cl)o1 (stereo unspecified) | -2.6 | 28.0 | 33.1* | 9.7 | 37.4 | 14.2 | 66.9* | 57.3*
CC(=O)c1ccc(S(=O)(=O)NCCC(=O)OCC(=O)N2CCCC2=O)cc1 | 3.3 | 5.5 | nt | 1.5 | -7.3 | -12.9 | nt | nt
CC(=O)N1c2ccc(S(=O)(=O)N(C)C3CCCCC3)cc2CC1C (stereo unspecified) | -6.9 | 1.3 | 3.1 | 11.6 | 15.2 | 1.4 | nt | nt
COc1ccc(C(=O)Nn2c(SCC(=O)NC3CCCCC3)nc3ccccc3c2=O)cc1 | 2.3 | -8.3 | 61.6* | 9.6 | 11.8 | 9.9 | 70.8* | 64.9*
N#CC1=C(N)Oc2n[nH]c(-c3ccccc3)c2C1c1ccsc1 (stereo unspecified) | -17.6 | 5.6 | -0.9 | 28.6 | -6.2 | -0.2 | nt | nt
O=C(NCc1cc(Cl)cc(Cl)c1)c1csc([C@@H]2O[C@H](CO)[C@H](O)[C@H](O)[C@H]2O)n1 | nt | nt | nt | 14.4 | nt | nt | nt | nt
CC1CCN(c2c([N+](=O)[O-])nn(-c3ccc4c(c3)OCCO4)[n+]2[O-])CC1 | -6.3 | 4.8 | 17.2* | 25.2 | -3.9 | -6.5 | 13.6 | -5.2
CCCCCCCCc1nnc(NC(=O)c2ccco2)s1 | -6.4 | -2.2 | 24.8* | 7.9 | 0.4 | -1.4 | -2.7 | -5.7
Cc1ccccc1C(=O)Nc1nnc(SCC(=O)NCc2ccco2)s1 | -1.7 | 19.0 | 18.1* | -4.7 | 9.6 | 4.6 | 27.4* | 15.1*
O=C(c1ccc(Cl)c(Cl)c1)c1cnc(Nc2ccccc2)s1 | 4.5 | 9.5 | 4.9 | -244.3 | 1.7 | 8.3 | nt | nt
